From PubChem BioAssay
Activity calls are given as the source filed them.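 Rule for the calls, unless noted: active = fluorescence slope after compound addition differing from the mean of all screened samples at 99.7% confidence, in either direction; inactive = the rest.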

Key:
[1] = inhibitors of TNFa-induced NFkB p65 translocation, primary screen, imaging, HUVEC, MLSMR starter and 10KST1 sets (AID 438;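 active = inhibition above 20% together with a positive visual image hit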;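 note: compound added about 3h40 before a 20 min TNFalpha stimulation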;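 for inhibition: signal is the nuclear over cytoplasmic p65 intensity ratio per well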); details: HUVEC TNFa-induced p65 nuclear translocation; cell count: measured here: nuclei count (cytotoxicity indicator), at 2.08 µM; inhibition: at 2 µM, stronger effect = higher value, 0% TNFa-plus-vehicle, 100% no-TNFa wells
[2] = reduction of polyQ htt aggregates in cells – imaging, exon1htt(103Q)mCFP cells, high-content imaging, primary screen (AID 483;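 active = visual image review flags a hit and inhibition of aggregation exceeds 20%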;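 note: compound exposure lasted 3 days before fixation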;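 for nuclei count: percent of the per-plate median nuclei count of sample wells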); details: exon1htt(103Q)mCFP cell line, aggregate imaging, at 2 µM; inhibition of aggregation: stronger effect = higher value; nuclei count: measured here: cell count, toxicity
[3] = endothelial E-selectin expression blockers – imaging, HUVEC, immunofluorescence, MLSMR starter and 10KST1 sets, primary screen (AID 487;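 active = visually confirmed hit in the image check and inhibition above 20%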;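 for inhibition: signal is fraction of cell area covered by stained E-selectin grains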;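 for nuclei count: 100% = median nuclei count of all wells on the same plate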); details: HUVEC TNFalpha-induced E-selectin immunofluorescence imaging, at 2 µM; inhibition: stronger effect = higher value; nuclei count: measured here: cell number, toxicity
[4] = molecular target: Voltage-gated potassium channel subunit beta-2 (Rattus norvegicus) (UniProt P62483); assay: inhibitors of rat Kvbeta2 reductase activity – biochemical, NADPH fluorescence, primary screen (AID 622;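 active = fluorescence slope higher than the sample average by over 3 SD, cut at about -0.22 in these data, passing the limit was not always enough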;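 note: slope of raw intensity against log time taken from 70 to 1610 s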); details: recombinant KvBeta, 4-cyanobenzaldehyde reduction, at 10 µM, stronger effect = higher value
[5] = molecular target: Voltage-gated potassium channel subunit beta-2 (Rattus norvegicus) (UniProt P62483); assay: enhancers of rat Kvbeta2 NADPH turnover – biochemical, NADPH fluorescence, primary screen (AID 623;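 active = NADPH fluorescence slope more negative than the mean of all samples by about 3 SD, 99.7% confidence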;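 note: fluorescence intensity change per second fitted from 20 to 320 s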); details: Recombinant KvBeta, NADPH fluorescence decrease slope, 10 min; at 10 µM; stronger effect = lower value
[6] = molecular target: Alpha-2C adrenergic receptor (Homo sapiens) (UniProt P18825); assay: compounds altering alpha2C-coupled GIRK flux – cell-based, HEK293 alpha2C/GIRK1/2, thallium flux, primary screen (AID 624); details: thallium flux BTC fluorescence, at 10 µM, actives lie on both sides;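 note: slope of fluorescence ratio to pre-addition baseline per second over 15 to 24 s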
[7] = blockers of RIG-like receptor reporter activation – cell-based, Sendai virus stimulus, luciferase, 10K MLSCN set, TLR/RLR signaling modifier project, primary screen (AID 602276;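 active = inhibition at or above 50% at 10 µM; inactive = inhibition below 50%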;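 note: firefly luciferase from ISG56 promoter only with Renilla not read in this screen; 0% = Sendai virus plus DMSO and 100% = medium plus DMSO without virus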); details: HEK293 RL24 IRF3 luciferase reporter, at 10 µM, stronger effect = higher value
[8] = TLR3 IRF3 reporter activation blockers – cell-based, poly I:C stimulus, luciferase, 10K MLSCN set, primary screen (AID 602277;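 active = inhibition of the reporter signal at or above 50%; inactive = inhibition below 50%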); details: HEK293-TLR3 RL24 IRF3 luciferase reporter, at 10 µM, stronger effect = higher value

Sequence of Voltage-gated potassium channel subunit beta-2 (Rattus norvegicus) (P62483 whole entry, looked up): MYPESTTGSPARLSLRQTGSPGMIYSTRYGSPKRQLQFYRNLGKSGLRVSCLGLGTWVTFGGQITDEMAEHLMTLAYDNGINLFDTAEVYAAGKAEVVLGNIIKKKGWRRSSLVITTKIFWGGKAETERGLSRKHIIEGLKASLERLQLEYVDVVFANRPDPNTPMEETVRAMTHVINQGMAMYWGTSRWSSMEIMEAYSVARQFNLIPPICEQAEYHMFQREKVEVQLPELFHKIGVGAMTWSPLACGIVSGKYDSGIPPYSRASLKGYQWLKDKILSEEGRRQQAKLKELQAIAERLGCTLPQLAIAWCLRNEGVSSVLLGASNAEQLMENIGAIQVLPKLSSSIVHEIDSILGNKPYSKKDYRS
Sequence of Alpha-2C adrenergic receptor (Homo sapiens) (P18825 whole entry, looked up): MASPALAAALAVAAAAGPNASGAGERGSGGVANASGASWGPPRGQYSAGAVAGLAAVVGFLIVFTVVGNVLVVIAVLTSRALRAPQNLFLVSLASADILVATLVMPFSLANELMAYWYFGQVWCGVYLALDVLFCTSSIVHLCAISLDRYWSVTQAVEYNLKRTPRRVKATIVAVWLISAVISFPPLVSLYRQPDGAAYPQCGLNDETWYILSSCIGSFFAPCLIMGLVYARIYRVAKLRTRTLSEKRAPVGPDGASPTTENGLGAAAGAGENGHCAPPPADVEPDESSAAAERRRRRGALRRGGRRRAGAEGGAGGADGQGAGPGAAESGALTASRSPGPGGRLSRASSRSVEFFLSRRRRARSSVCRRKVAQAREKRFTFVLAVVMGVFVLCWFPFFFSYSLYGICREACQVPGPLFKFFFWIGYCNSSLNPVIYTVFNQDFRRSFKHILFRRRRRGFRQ

COc1ccc(-c2cc3c(=O)n(CC(=O)NC4CCN(Cc5ccccc5)CC4)ncn3n2)cc1
cell count [1]: 296
inhibition [1]: 2.8% (inactive)
inhibition of aggregation [2]: 0.5% (inactive)
nuclei count [2]: 91.9%
inhibition [3]: 2.5% (inactive)
nuclei count [3]: 90.8%
fluorescence slope [4]: -0.404 (inactive)
NADPH fluorescence slope [5]: -4.1e-05 (inactive)
slope [6]: 0.00479 (inactive)
inhibition [7]: -14.7% (inactive)
inhibition [8]: -13.3% (inactive)

CC(C)N(Cc1nc(-c2ccc(Cl)cc2)no1)C(=O)CN(C)S(=O)(=O)c1ccc(Cl)cc1
cell count [1]: 629
inhibition [1]: -2.8% (inactive)
inhibition of aggregation [2]: -11.8% (inactive)
nuclei count [2]: 95.7%
inhibition [3]: -53.8% (inactive)
nuclei count [3]: 106%
fluorescence slope [4]: -0.467 (inactive)
NADPH fluorescence slope [5]: -5.4e-05 (inactive)
slope [6]: 0.00647 (inactive)
inhibition [7]: 20.4% (inactive)
inhibition [8]: 25.9% (inactive)

CCOC(=O)c1ccc(NS(=O)(=O)c2ccc3c(c2)CCCN3C(C)=O)cc1
cell count [1]: 684
inhibition [1]: 0.7% (inactive)
inhibition of aggregation [2]: 9.2% (inactive)
nuclei count [2]: 99%
inhibition [3]: -93.7% (inactive)
nuclei count [3]: 125%
fluorescence slope [4]: -0.543 (inactive)
NADPH fluorescence slope [5]: 8.9e-06 (inactive)
slope [6]: 0.00506 (inactive)
inhibition [7]: 1.89% (inactive)
inhibition [8]: 6.65% (inactive)

C=C(C)c1cccc(C(C)(C)NC(=O)NCC2CCCO2)c1 (stereo not drawn)
cell count [1]: 496
inhibition [1]: 2.3% (inactive)
inhibition of aggregation [2]: -23% (inactive)
nuclei count [2]: 108%
inhibition [3]: -31.1% (inactive)
nuclei count [3]: 113%
fluorescence slope [4]: -0.362 (inactive)
NADPH fluorescence slope [5]: -5.6e-05 (inactive)
slope [6]: 0.0056 (inactive)
inhibition [7]: 7.08% (inactive)
inhibition [8]: 9.27% (inactive)

COc1ccccc1N1CCN(C(=O)N2CCOCC2)CC1
cell count [1]: 683
inhibition [1]: -8.1% (inactive)
inhibition of aggregation [2]: -2.9% (inactive)
nuclei count [2]: 100%
inhibition [3]: -80.8% (inactive)
nuclei count [3]: 107%
fluorescence slope [4]: -0.417 (inactive)
NADPH fluorescence slope [5]: -6.2e-05 (inactive)
slope [6]: 0.00512 (inactive)
inhibition [7]: 19% (inactive)
inhibition [8]: 26.2% (inactive)

CCOc1cc(-c2nc(-c3ccccc3OC)no2)cc(OCC)c1OCC
cell count [1]: 575
inhibition [1]: 7.7% (inactive)
inhibition of aggregation [2]: 0.8% (inactive)
nuclei count [2]: 98.3%
inhibition [3]: -68.3% (inactive)
nuclei count [3]: 109%
fluorescence slope [4]: -0.605 (inactive)
NADPH fluorescence slope [5]: -4.7e-05 (inactive)
slope [6]: 0.00447 (inactive)
inhibition [7]: 11.5% (inactive)
inhibition [8]: 12.6% (inactive)

CCOC(=O)N1CCN(c2c(NCC3CCN(Cc4cccc(C)c4)CC3)c(=O)c2=O)CC1
cell count [1]: 577
inhibition [1]: -2.7% (inactive)
inhibition of aggregation [2]: 25.8% (inactive)
nuclei count [2]: 104%
inhibition [3]: -67.1% (inactive)
nuclei count [3]: 129%
fluorescence slope [4]: -0.507 (inactive)
NADPH fluorescence slope [5]: -2.1e-05 (inactive)
slope [6]: 0.00653 (inactive)
inhibition [7]: 5.85% (inactive)
inhibition [8]: 23.9% (inactive)

COc1ccc(Nc2nc(-c3sc(N)nc3C)cs2)cc1
cell count [1]: 661
inhibition [1]: -5.8% (inactive)
inhibition of aggregation [2]: -10.7% (inactive)
nuclei count [2]: 116%
inhibition [3]: -75.8% (inactive)
nuclei count [3]: 118%
fluorescence slope [4]: -0.376 (inactive)
NADPH fluorescence slope [5]: -6.4e-05 (inactive)
slope [6]: 0.0038 (inactive)
inhibition [7]: -13.1% (inactive)
inhibition [8]: -17.6% (inactive)
